69 sequences from PubChem BioAssay AID1508600 (Functional Genomics Laboratory (NCATS/FGL), 2020) can be followed below.

About 3,700 (7%) of roughly 53,000 sequences were called active.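 Rule for the calls: active = gene knockdowns whose robust z-score for IL-1 alpha signal is at least 2 or at most -2, so actives lie on both sides; inactive = the rest.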 This excerpt belongs to a sample that is enriched for actives.

This test is described as follows: Components of the Cytosolic LPS Sensing Pathway: Gene Identification via Genome-wide siRNA Screen.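 Note: robust z of the log signal after scaling to non-targeting control siRNA wells of the plate.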 Particulars: RAW264.7 macrophages, IL-1a HTRF, actives lie on both sides, screened at 100 nM (by protocol), cells primed 5 h with Pam3CSK4 first. The gist of the method: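 Cells (RAW264.7, 1×10^4 per well) were transfected with siRNA at 100 nM and cultured 48h at 37 degrees C. Pam3CSK4 was added for 5 hours; LipidA transfection followed for 24 hour. IL-1a was then measured by HTRF.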
In general terms: In TR-FRET formats the signal depends on donor and acceptor labels being close together.
For the sequence GGACUUACAUGGAAUUUUATT against Eftud2, the z-score was -2.07 (active).

Regarding GGCAUAUGCCAGUAUCGGUTT against Defb8, the z-score is -0.595 (inactive). The result for GGACCUGACCUACUCGUGUTT against Rxrb reads -0.216 (inactive); that for GCUCGAAUGUGUAAAGACGTT against Csnk1e, 0.982 (inactive); that for GGACAUGACAUUUUUACGCTT against Cyp4f16, -1.26 (inactive). For CCUAGGUUUGAAGACUCCCTT against Asphd2, the z-score was -2.03 (active). In the case of AACGUAAUUAGCGUGAAUUTT against Cyp2j11 it was 0.337 (inactive); in that of CCACUGGACAGGAACAAAGTT against Rims1, -1.2 (inactive); in that of GGAUCCUGGAUAAUCUGGGTT against Plscr1, -1.35 (inactive). Turning to GGGAGAAGGUGGAAAUACUTT against Hdgfl3, the z-score was 1.63 (inactive).

For GGAUUUCGAGAUAACUAUGTT against Tbr1, the z-score is -0.0186 (inactive). The result for CGGACAAAGGACGAGUGUUTT against Fn3krp reads 3.02 (active); that for GCACAAGUCUAAACAGCUGTT against Fermt1, 0.494 (inactive); that for GCUCUUUCUAGCUUAUGAUTT against Chmp1b, -0.464 (inactive). GGAGCUCAAGAGCUGGGUUTT against Tor2a: the z-score is -1.1 (inactive).

In the case of GCCUGCCUACGAGAUCAACTT against Mgp, the z-score was -0.0804 (inactive). In the case of GGACUCUUUUAUGAGUUUGTT against Lims1, the z-score was 0.757 (inactive).

As to GCCUGUCAACUACCCAUAUTT against Ergic3, the z-score is -1.13 (inactive).

For GGCGGAUACUUGAUCGAAATT against Exoc3, the z-score was 2.41 (active). The result for GGGCUAUGUUGUCUCAAAATT against Gsdma2 reads 0.861 (inactive); that for UUUAUACUUCCCUGAUUUUTT against Olfr943, -0.409 (inactive). For the sequence CCAGGAAGUUACAAUUCAATT against Ccpg1, the z-score is 0.181 (inactive). In the case of GCACUGCAACACUUGGUCCTT against Lcn12 it was -0.99 (inactive); in that of GGGCUCACUCUGUCUCUACTT against Rpp25l, -0.378 (inactive). The result for GGUCUGAGCCUUGUCUUUATT against Pdx1 reads 2.92 (active). Take GGAUCUGACAAGGUACAAGTT against Acsm5: the z-score is 0.145 (inactive). In the case of GGAGAACAAAGUAUUGGUGTT against Cacna1f it was 0.388 (inactive); in that of CCUGCUUACCAAAGAAUCCTT against Klf11, -0.884 (inactive); in that of CCAACAGCAACGAUGACAATT against Thoc5, -2.94 (active). The result for GGCUGAGAACAUCAAAAAATT against Folh1 reads 0.816 (inactive); that for GGAACACCAUGAAGAAGACTT against Gabarap, -0.147 (inactive). In the case of GCUAACAACGUGUGCUUCUTT against Fam20a it was -0.174 (inactive); in that of CGGUGAUCAAUCAUUGUAATT against Tas2r113, -2.16 (active). Consider CGCGUAUCUGACCAGGUCATT against Ermard, for which the z-score is 0.889 (inactive). Regarding GGUACUCUCAUUAUCUUUCTT against Tlr8, the z-score was -0.217 (inactive). Take GCUUGCACUGGACUCAACUTT against Pax4: the z-score is -2.76 (active). The result for GCUAUGUGGGUUGUGCUAUTT against Olfr1361 reads 0.734 (inactive); that for GGACUUCAUCAACAACAUCTT against Nsmce1, 0.459 (inactive); that for CGCCCUUGGAGGUUAAUCATT against Nsg2, 0.26 (inactive). In the case of GGUAUGAUCAAUGACUUACTT against Serpine1 it was -0.165 (inactive); in that of CCAACUUCAAAACUAUCGUTT against Trp53bp1, 2.19 (active); in that of GAAUGAACUGCUGAAAAAGTT against Klra16, 0.462 (inactive). CCAGACACAUAGGACAAAATT against Slco3a1: the z-score was -0.00454 (inactive). The result for GUGACUCCCAAACUCCUGATT against Olfr1180 reads -1.81 (inactive); that for GCUGAUCCUCUCCCUUCAUTT against Tas2r131, -0.463 (inactive); that for GGAUUUUCCAGGCAUGAGGTT against Ehd3, -2.24 (active). In the case of GGUGAUGGAAUACCAAAGGTT against Dnajc28 it was -0.736 (inactive).

Turning to GGAAGGAAUUGGUUACCUATT against Cep72, the z-score was -0.2 (inactive). In the case of CCGGACCAUCUUCGACAGUTT against Pmepa1 it was -0.783 (inactive). The result for GGAUGAUUCUGGGUUACAGTT against Pwwp3a reads -2.26 (active); that for GGACCAGUUAAAGUGGCAGTT against Oas1e, -0.00736 (inactive); that for GGAGUUGUUACUCUAUUUUTT against Pkd2l2, -0.426 (inactive). On to GGAUCCCAGUUCUGGGUAATT against Dok1, for which the z-score is -0.0628 (inactive). As to GAAGACUUCAAUCAACCAGTT against Trim6, the z-score is -0.396 (inactive). The result for GCAUAAGCCUAAAAAUUCUTT against Ptprd reads 0.43 (inactive).

On to GGUGCAAGUUCCCAUUAUATT against Tpsab1, for which the z-score is -0.405 (inactive). In the case of GGCUGUUCAAAGUGACCCUTT against Hbp1 it was -3.11 (active); in that of GCUUCUGAUAGAUCAUAAGTT against Aoc3, -0.276 (inactive). The result for GGUGACUGUCCUGAACUAUTT against Prr5l reads 1.7 (inactive); that for GGAGUUUGAAGACUUUUUGTT against Pstpip2, 0.24 (inactive); that for GCUUAAUAAUUUCAUCCAGTT against Brms1l, 2.44 (active). The result for CCAAAGAUACCAUUUUGCATT against Lypd8 reads 0.599 (inactive); that for GGAGGUUACAAUCCAUGAGTT against Anapc1, -0.951 (inactive). Turning to GGUGUCUGGUUCAUAAAGGTT against Lcn4, the z-score was -0.344 (inactive).

Consider “GGAAAAGCUCAAUGUCCUCTT against Tex13b”, for which the z-score was -0.141 (inactive). In the case of GCACCAUGAAUGGAGAUGATT against Prl2c5, the z-score was -2.56 (active). Consider “GGAUCAUGCAGACAUGCUGTT against Ggcx”, for which the z-score is -0.278 (inactive). For “GGUCUGAAAAUGGAAUACCTT against Vps13a”, the z-score was 1.8 (inactive). With GGGAAAAGUAUCCUCUGUUTT against Olfr877, the z-score was -0.968 (inactive).
